Data taken from PubChem BioAssay AID1159580 (chemical genetic matrix, 2015).
Screen size: about 5,500 compounds; about 2,000 (36%) were called active. Another 18% or so got no clear call; they are omitted. Rule as the data show it: active = normalized growth mostly below about 0.91 (no sharp cut-off); inconclusive = no clear call, values can overlap the other calls; inactive = mostly above about 0.92. Some of the results follow.

Test: chemical genetic growth profiling, strain panel (AID 1159580);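 also: tested at 20 µM; growth read once vehicle control cultures reached saturation at 30 °C; 1 = growth at the plate median or of vehicle wells; lower values mean less growth of the strain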
Details: S. cerevisiae deletion strains, growth OD

Measured: normalized growth

Nc1ccn([C@@H]2O[C@H](CO)[C@@H](O)C2O)c(=O)n1 (some centres not stated)
inactive: locus YAL013W, strain DEP1, hits give low values 0.982 | locus YAL040C, strain CLN3, hits give low values 1.03 | locus YDR363W, strain ESC2, hits give low values 0.981 | locus YER002W, strain NOP16, hits give low values 1 | locus YNL128W, strain TEP1, hits give low values 0.967 | locus YNL175C, strain NOP13, hits give low values 0.987 | locus YNL197C, strain WHI3, hits give low values 0.976 | locus YNL224C, strain SQS1, hits give low values 0.983 | locus YNL322C, strain KRE1, hits give low values 1 | locus YOR083W, strain WHI5 (second series), hits give low values 1.05 | locus YPL055C, strain LGE1, hits give low values 0.99 | locus YPL241C, strain CIN2, hits give low values 0.996

CN(CCC(N)CC(=O)N[C@H]1C=CC(n2ccc(N)nc2=O)O[C@@H]1C(=O)O)C(=N)N (some centres not stated)
active: locus YAL021C, strain ccr4, hits give low values 0.406 | locus YBR009C, strain hhf1, hits give low values 0.895 | locus YBR279W, strain paf1, hits give low values 0.916 | locus YCL061C, strain MRC1, hits give low values 0.899 | locus YDL005C, strain med2, hits give low values 0.111 | locus YDR069C, strain doa4, hits give low values 0.494 | locus YDR159W, strain sac3, hits give low values 0.659 | locus YDR195W, strain ref2 0.603 | locus YDR335W, strain msn5, hits give low values 0.626 | locus YDR392W, strain spt3, hits give low values 0.262 | locus YER015W, strain faa2, hits give low values 0.917 | locus YER111C, strain swi4, hits give low values 0.793 | locus YER155C, strain BEM2 (second series), hits give low values 0.826 | locus YFR010W, strain ubp6, hits give low values 0.725 | locus YGL173C, strain kem1, hits give low values 0.124 | locus YGL240W, strain doc1, hits give low values 0.31 | locus YHR027C, strain rpn1, hits give low values 0.814 | locus YHR142W, strain chs7, hits give low values 0.846 | locus YJL092W, strain hpr5, hits give low values 0.913 | locus YJL095W, strain BCK1 (second series), hits give low values 0.891 | locus YJL115W, strain asf1, hits give low values 0.725 | locus YJL129C, strain trk1, hits give low values 0.637 | locus YJL154C, strain vps35, hits give low values 0.898 | locus YJL164C, strain tpk1, hits give low values 0.888 | locus YJL166W, strain qcr8, hits give low values 0.891 | locus YJL187C, strain SWE1, hits give low values 0.872 | locus YJR066W, strain TOR1, hits give low values 0.814 | locus YKL160W, strain elf1, hits give low values 0.887 | locus YLR027C, strain aat2, hits give low values 0.872 | locus YLR221C, strain rsa3, hits give low values 0.871 | locus YLR357W, strain rsc2, hits give low values 0.31 | locus YLR370C, strain arc18, hits give low values 0.478 | locus YLR384C, strain iki3, hits give low values 0.692 | locus YML120C, strain ndi1, hits give low values 0.888 | locus YMR058W, strain fet3, hits give low values 0.885 | locus YMR125W, strain sto1, hits give low values 0.686 | locus YMR231W, strain pep5, hits give low values 0.734 | locus YNL071W, strain lat1, hits give low values 0.89 | locus YNL209W, strain ssb2, hits give low values 0.796 | locus YNL248C, strain rpa49, hits give low values 0.73 | locus YOR001W, strain rrp6, hits give low values 0.793 | locus YOR080W, strain dia2, hits give low values 0.776 | locus YOR106W, strain vam3, hits give low values 0.699 | locus YPL051W, strain arl3, hits give low values 0.869 | locus YPL078C, strain atp4, hits give low values 0.826 | locus YPL106C, strain sse1, hits give low values 0.356 | locus YPL240C, strain hsp82, hits give low values 0.924
inactive: locus YAL026C, strain drs2, hits give low values 0.953 | locus YAL030W, strain snc1, hits give low values 0.93 | locus YBL061C, strain skt5, hits give low values 0.938 | locus YBR023C, strain chs3, hits give low values 0.944 | locus YBR171W, strain sec66, hits give low values 0.963 | locus YBR231C, strain swc5, hits give low values 0.976 | locus YCL011C, strain gbp2, hits give low values 0.935 | locus YCL016C, strain dcc1, hits give low values 0.947 | locus YCL069W, strain vba3, hits give low values 0.942 | locus YCR088W, strain abp1, hits give low values 0.962 | locus YDL040C, strain nat1, hits give low values 0.983 | locus YDR001C, strain nth1, hits give low values 0.965 | locus YDR137W, strain rgp1, hits give low values 0.852 | locus YDR297W, strain sur2, hits give low values 0.941 | locus YDR334W, strain swr1, hits give low values 0.917 | locus YEL003W, strain gim4, hits give low values 0.919 | locus YEL037C, strain rad23, hits give low values 0.963 | locus YEL061C, strain CIN8 (second series), hits give low values 0.952 | locus YER016W, strain bim1, hits give low values 0.976 | locus YGL167C, strain pmr1, hits give low values 0.998 | locus YGL227W, strain vid30, hits give low values 0.98 | locus YGL253W, strain hxk2, hits give low values 0.942 | locus YHR013C, strain ard1, hits give low values 0.929 | locus YHR030C, strain SLT2, hits give low values 0.9 | locus YHR079C, strain IRE1, hits give low values 0.924 | locus YJL095W, strain BCK1, hits give low values 0.934 | locus YKR026C, strain gcn3, hits give low values 0.965 | locus YKR091W, strain srl3, hits give low values 0.986 | locus YLL001W, strain dnm1, hits give low values 0.923 | locus YLL026W, hits give low values 0.934 | locus YLL041C, strain sdh2, hits give low values 0.946 | locus YLR113W, strain HOG1, hits give low values 0.958 | locus YLR258W, strain gsy2, hits give low values 0.922 | locus YLR262C, strain YPT6 (second series), hits give low values 0.904 | locus YLR320W, strain mms22, hits give low values 0.957 | locus YLR342W, strain FKS1, hits give low values 0.943 | locus YMR129W, hits give low values 0.949 | locus YMR205C, strain PFK2, hits give low values 1 | locus YNL183C, strain NPR1, hits give low values 0.881 | locus YNL322C, strain KRE1 (second series), hits give low values 0.942 | locus YNR049C, strain mso1, hits give low values 0.94 | locus YOR070C, strain gyp1, hits give low values 0.962 | locus YOR083W, strain WHI5, hits give low values 0.923 | locus YOR231W, strain MKK1, hits give low values 0.87 | locus YOR265W, strain rbl2, hits give low values 0.966 | locus YOR270C, strain vph1, hits give low values 0.781 | locus YOR290C, strain snf2, hits give low values 0.875 | locus YPL256C, strain CLN2, hits give low values 0.901
